Laboratory results: PubChem BioAssay (NCI)
Compounds without any hit were thinned out: in the full panel of roughly 83,000, 20% have a hit.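 Assay: single dose, 48 h. Readout: percent growth (0 = no net growth; negative = cell death). Active: <10.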 Calls of active or inactive are those of the source.

These compounds were tested on SNB-75 CNS (assay: NCI-60 one-dose screen, 48 h (100 = growth as untreated, 0 = no growth, -100 = all killed)). Details: 10 µM unless noted.
Protocol: Growth inhibition of the SNB-75 human tumor cell line is measured as a screen for anti-cancer activity. Cells are grown in 96 well plates and exposed to the test compound for 48 hours. Compounds are tested at a single concentration, which is 10^-5 M for most compounds. The reported endpoint is percent growth (GI% or GIPRCNT), where numbers from 0 - 100% represent growth inhibition, and numbers from -100% - 0 represent cell death. For example, a value of 40 represents 60% growth inhibition. A value of 0 means no net growth occurred over the course of the experiment. A value of -40 indicates 40% of cells at the beginning of the experiment died by the end of the experiment. A value of -100 means all cells are dead at the end of the experiment.
NCI-60 Human Tumor Cell Lines Screen was performed using the standard one-dose NCI protocol, which is described in more detail at https://dtp.cancer.gov/discovery_development/nci-60/default.htm.
Compounds with GIPRCNT values below 10 were considered active. Activity score was based on GIPRCNT using the following formula: […]
Score is 0 for GIPRCNT values of 100 or above, 50 for GIPRCNT values of 0, and 100 for GIPRCNT values of -100.
`O=C(/C=C/c1ccccc1)n1c(-c2ccc(Cl)cc2)nc2ccccc21` was tested, and the growth was 18.1% (inactive).
For `CCN1C(=O)N(CC)C2Nn3c(s/c(=C4\C(=O)N(C5CCCC5)c5ccccc54)c3=O)=NC21` (stereo not given), the growth was 8.34% (active).
`Cc1ccc2nc(-c3c(N)n[nH]c3CCCO)[nH]c(=O)c2c1` was tested, and the growth was 91% (inactive).
`CC(C)(C)OC(=O)N[C@@H](Cc1ccccc1)C(=O)N(Cc1ccccc1)C1(C(=O)NCc2ccccc2)CCN(Cc2ccccc2)CC1` was tested, and the growth was 44.9% (inactive).
In the case of `COc1ccc(C2=NN(c3ccc(S(N)(=O)=O)cc3)C(c3cn(-c4ccccc4)nc3-c3ccc(Cl)cc3)C2)cc1` (stereo not given), the growth is reported as 89.9% (inactive).
`COc1ccc(Cl)cc1NC(N)=S` was tested, and the growth was 86.6% (inactive).
`Cc1ccc2c(c1)ncn2-c1ncnc2c1CC(C)c1ccccc1N2C` (stereo not given) was tested, and the growth was 43.9% (inactive).
For `N#Cc1c(NC(=O)c2ccc([N+](=O)[O-])o2)[n+]([O-])c2cc(F)c(F)cc2[n+]1[O-]`, the growth was 114% (inactive).
For `CC(Br)C(OC(=O)c1ccccc1Cl)c1cc2c(cc1Br)OCO2` (stereo not given), the growth was 67.4% (inactive).
For `CCc1cccc(C)c1NC(=O)c1sc2nc3c(cc2c1N)C(=O)CCC3`, the growth was -2.83% (active).
For `O=S(=O)(NCCCNc1cc(-c2cn(-c3ccccc3)nc2-c2cccc(O)c2)ccn1)c1ccc(Br)cc1`, the growth was 25.8% (inactive).
For `O=c1[nH]c2ccccc2cc1-c1nnc(Cc2ccccc2)o1`, the growth was 69.3% (inactive).
`Cc1ccc(C2=NN(c3ccc(S(=O)(=O)NC(=O)NCc4ccccc4)cc3)C(c3ccc(N(C)C)cc3)C2)c(C)c1` (stereo not given) was tested, and the growth was 65.1% (inactive).
`COc1cc2c(cc1OCCCCn1c(-c3cc(=O)c4ccccc4o3)nc3ccccc31)N=C[C@@H]1CCCN1C2=O` was tested, and the growth was 101% (inactive).
`Nc1c(C(=O)Nc2cccc(C(F)(F)F)c2)sc2nc3c(cc12)CCCCCC3` was tested, and the growth was -34% (active).
In the case of `c1ccc2nc(-c3ccc4ccccc4n3)ccc2c1`, the growth is reported as 85.6% (inactive).
For `C=C1C(=O)O[C@H]2[C@H]1CC/C(Cn1cc(-c3ccccc3C(F)(F)F)nn1)=C\CC[C@@]1(C)O[C@@H]21`, the growth was 35.1% (inactive).
For `COc1cc(/C=C/C(=O)c2ccc(NC(=O)CN3CCN(c4cc5c(cc4F)c(=O)c(C(=O)O)cn5C4CC4)CC3)cc2)cc(OC)c1OC`, the growth was 76.6% (inactive).
With `Nc1nc(Cl)c2c(ncn2Cc2ccc(CCl)cc2)n1` the growth was 100% (inactive).
`O=C(CCC(=O)OC1CCCC1)OC1CCCC1` was tested, and the growth was 77.3% (inactive).
For `CCCOC(=O)C1(O)CCCC1`, the growth was 80.9% (inactive).
`Clc1nc(Cl)c2ncn(C/C=C/Cn3cnc4c(Cl)nc(Cl)nc43)c2n1` was tested, and the growth was 65% (inactive).
With `NC(=S)NN=C1CCCCC1` the growth was 105% (inactive).
`CCCCn1c(=O)c(C2CNC(=O)c3ccccc3N2)cc2ccccc21` (stereo not given) was tested, and the growth was 84% (inactive).
For `Cc1ccc(-c2csc3nc(C)c(CCCl)c(=O)n23)cc1`, the growth was 74.7% (inactive).
In the case of `C=CCN=C1NC(=O)/C(=C/c2cc(C(C)(C)C)c(O)c(C(C)(C)C)c2)S1`, the growth is reported as 88.8% (inactive).
For `O=C1Nc2cc(Cl)ccc2Oc2cc(Oc3ccccc3)ccc21`, the growth was 50.9% (inactive).
`N#Cc1ccc(NC(=O)c2ccc3cccnc3c2O)cc1` was tested, and the growth was 43.8% (inactive).
`Nc1c(C(=O)Nc2cccc([N+](=O)[O-])c2)sc2nc3c(cc12)C(O)CCC3` (stereo not given) was tested, and the growth was 16.9% (inactive).
`O=C(O)c1cn(C2CC2)c2cc(N3CCN(S(=O)(=O)c4ccc(Cl)c(Cl)c4)CC3)c(F)cc2c1=O` was tested, and the growth was 13.2% (inactive).
In the case of `Cc1ccnc2nc(C(=O)OCC(=O)Nc3ccc(-c4ccccc4)cc3)nn12`, the growth is reported as 95% (inactive).
With `O=C1c2ccccc2C(=O)c2c1oc1oc3c(c(=O)c21)c(=O)n(-c1ccccc1)c1ccccc31` the growth was 31.8% (inactive).
For `COc1cc(Cn2c(SCC(=O)Nc3ccc(Cl)cc3)nc3ccccc3c2=O)cc(OC)c1OC`, the growth was 27.1% (inactive).
In the case of `NC(=O)c1c(NC(=O)c2ccc3c(c2)OCO3)sc2c1CCC(=O)C2`, the growth is reported as -12.6% (active).
`COc1ccc(/C=C2\Oc3cc(OCCN4CCCC4)ccc3C2=O)c(OC)c1` was tested, and the growth was 93.2% (inactive).
With `O=C1N=C(c2c(-c3[nH]c(=O)c4ccc(Br)cc4c3O)c(O)c3ccccc3c2O)C(=O)c2cc(Br)ccc21` the growth was -35.8% (active).
With `Nc1c(C(=O)Nc2cccc(C(F)(F)F)c2)sc2nc3c(cc12)C(O)CCC3` (stereo not given) the growth was -6.78% (active).
In the case of `COc1cc(/C=C2\CCCC3=C2N=C2SC(C)=NN2C3c2cc(OC)c(OC)c(OC)c2)cc(OC)c1OC` (stereo not given), the growth is reported as -7.84% (active).
For `NC(=O)c1ccc2c(c1)OCO2`, the growth was 84.2% (inactive).
With `COc1cc2nc(Cl)nc(NCCO)c2cc1OC` the growth was 86.1% (inactive).
